Source: PubChem (National Center for Advancing Translational Sciences (NCATS))
p53ts 32C kill – cytotoxicity in p53ts cells at permissive temperature. AID 924. H1299-p53A138V at 32C, ATP luminescence viability, 24 h. Potency, µM (titrated, usually from 46.1 µM), without a hit: at the highest dose activity change, negative = cytotoxicity, usual class: cytotoxic. 0.93% of 130,000 active;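 further: 0% = DMSO and -100% = full killing by reference compound; nearly all actives have a fitted effect of over 55% in size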
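Viability by ATPlite luminescence after 24 h compound treatment (up to 46 uM) at the permissive 32C. Cells are H1299 carrying p53 A138V. Scale runs from DMSO basal to 100 uM tamoxifen as full kill; AC50 from Hill fits.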
IkB signaling – IkB pathway inhibition in ABC-DLBCL cells; 0.04% of 110,000 active; Potency, µM (highest dose often 57.1 µM), inactives show top-dose IkBa stabilization activation; ABC-DLBCL IkBa-CBG/CBR dual luciferase ratio, 4 h; response scale: scaled: untreated 0%, proteasome inhibitor 100%; active means well fitted curve in the direction sought with a large enough effect in the signal ratio, not every such curve was filed as active; inconclusive means small, poorly fitted or top-dose-only effect, or a change in a side signal; the % refers to the signal ratio;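 further: the direction sought is a rising ratio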
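Luminescence ratio of IκBα-fused green versus native red beetle luciferase in OCI-Ly3 cells, 4 h post-doxycycline with compound; red signal alone, scaled from basal (0%) to zero light (-100%), flagged nonspecific or cytotoxic effects.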
Peg3 imprint – inducers of genomic imprint erasure in mouse ES cells; Potency, µM (top dose mostly 60.7 µM), for inactives: at the top dose activity change, positive = activation, actives largely listed as activators; 0.02% of 110,000 active; mouse ES Peg3-LacZ reporter, beta-gal luminescence, 40 h; AID 1948
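Imprint erasure is scored as LacZ activity from the silenced maternal Peg3 allele in feeder-free female ES cells cultured 40 h with LIF. Luminescence is normalized to in-plate negative controls and fitted to the Hill equation.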
p53ts 39C tox – cytotoxicity in p53ts cells at nonpermissive temperature. H1299-p53A138V viability at 39C, ATP luminescence, 24 h. 1.5% of 130,000 active. Potency, µM (series often up to 46.1 µM), without a hit: at the top dose activity change, negative = cell killing, most hits filed as cytotoxic. AID 902; further: on the % scale 0 is the no-effect control and ±100 the full control effect; nearly all actives have a fitted effect of over 55% in size
* = called active by the depositor; [ ] = dose if it differs, or a comment. Shown are actives, neighbours in structure and some others; about 1.7% of the full set was active somewhere. Unless noted, the call rests on the fitted dose curve; in most records, active means well fitted curve in the direction sought with a large enough effect; inconclusive means small, poorly fitted or top-dose-only effect, or another doubt; inactive means no such curve, though single readings can be large; an effect the other way counts as inactive or inconclusive. Potency means the concentration at half of the fitted maximal effect.

`Cc1ccn2cc(-c3ccc(C)c(NS(=O)(=O)c4ccc(Cl)cc4)c3)nc2c1` gave p53ts 32C kill -5%, IkB signaling inconclusive, Peg3 imprint -6%[10.9 µM] and p53ts 39C tox -14%.
Screening COc1ccc(-c2cc(C(=O)NCc3ccc(F)cc3)c3c(-c4ccc(F)cc4)[nH]nc3n2)cc1OC returned p53ts 32C kill inconclusive, IkB signaling inconclusive, Peg3 imprint -13%[10.9 µM] and p53ts 39C tox 13µM*.
For CC(C)(C)C1CCC2(CC1)CCN(CCCN1CCOCC1)CC2 the results were p53ts 32C kill -6%[9.22 µM], IkB signaling 0%[11.4 µM], Peg3 imprint -20%[10.9 µM] and p53ts 39C tox 4%[9.22 µM].
Cc1ccccc1OC(=O)CSc1nnc(-c2cccs2)o1 was read as p53ts 32C kill -18%, IkB signaling 3%, Peg3 imprint -9%[10.9 µM] and p53ts 39C tox -7%.
For Cc1ccc2nc(-c3cccc(N)c3)[nH]c2c1 the results were p53ts 32C kill 14µM* and p53ts 39C tox 11µM*.
For Cc1cc(C)c2c(N)c(C(=O)Nc3ncc(C)s3)sc2n1 the results were p53ts 32C kill 1µM* and p53ts 39C tox 0.79µM*.
`CCOC(=O)c1cccc(NC(=O)c2cc3cc4cc(OC)ccc4nc3s2)c1` gave p53ts 32C kill 2%, IkB signaling inconclusive, Peg3 imprint -12%[10.9 µM] and p53ts 39C tox -22%.
Screening O=C(COc1ccc(F)cc1)Nc1ccc2nc(SCCOc3ccccc3)sc2c1 returned p53ts 32C kill -5%, IkB signaling -2%, Peg3 imprint -10%[10.9 µM] and p53ts 39C tox 9%.
Screening CCNc1ncc2ncc(=O)n(C3CC3)c2n1 returned p53ts 32C kill -4%, IkB signaling -1%[11.4 µM], Peg3 imprint inconclusive and p53ts 39C tox -2%.
O=C(CCc1ccccc1)Nc1ccc(NC(=O)c2ccco2)cc1 was read as p53ts 32C kill 3%, IkB signaling -1%, Peg3 imprint -7% and p53ts 39C tox -8%.
Screening Cc1ccc(Cn2c(C)c3cnn(CC(=O)O)c(=O)c3c2C)cc1 returned p53ts 32C kill -7%, IkB signaling 0%, Peg3 imprint -10%[10.9 µM] and p53ts 39C tox 0%.
Screening O=C(O)CCSc1nnc(-c2ccc(Cl)cc2Cl)o1 returned p53ts 32C kill 13µM*, IkB signaling inconclusive, Peg3 imprint 13%[10.9 µM] and p53ts 39C tox inconclusive.
COCCn1c(C)cc(C(=O)COC(=O)c2n[nH]c3ccccc23)c1C was read as p53ts 32C kill 1µM*, IkB signaling inconclusive, Peg3 imprint -87% and p53ts 39C tox 2µM*.
`O=C(NCc1ccco1)c1ccc2c(c1)N(Cc1cccc(Cl)c1)C(=O)c1ccccc1S2=O` (centres undefined) gave p53ts 32C kill 25%, IkB signaling 1%, Peg3 imprint -13%[10.9 µM] and p53ts 39C tox 18%.
Cc1cc(C)n(-c2ccc(C(=O)Nc3ccccn3)cc2)n1 was read as p53ts 32C kill 13µM*, IkB signaling inconclusive, Peg3 imprint -67% and p53ts 39C tox 10µM*.
`O=C(CC(c1ccccc1)c1cc(Br)ccc1O)NCC1(c2ccccc2)CCCC1` (centres undefined) gave p53ts 32C kill inconclusive, IkB signaling inconclusive, Peg3 imprint -4%[10.9 µM] and p53ts 39C tox 10µM*.
COc1cccc(C(=O)Cn2c(=N)n(C)c3ccccc32)c1 was read as p53ts 32C kill 3.2µM*, IkB signaling inconclusive, Peg3 imprint -83% and p53ts 39C tox 5µM*.
`C[C@H]1[C@H](C)CC[C@]2(C(=O)O)CC[C@]3(C)C(=CC[C@H]4[C@]3(C)C[C@@H](O)C3[C@](C)(CO)[C@H](O)[C@@H](O)C[C@]34C)[C@H]12` (some centres undefined) gave Peg3 imprint -3%[10.9 µM].
For CCCCS(=O)(=O)c1nc(-c2ccc(Br)cc2)cc(-c2ccccc2)c1C#N the results were p53ts 32C kill 2µM*, IkB signaling 3.2µM*, Peg3 imprint -37%[10.9 µM] and p53ts 39C tox inconclusive.
`Cc1ccc(CN2C(=O)c3ccccc3CC2(C)C(=O)NC2CCCCC2)cc1` (centres undefined) gave p53ts 32C kill 1%, IkB signaling -2%, Peg3 imprint 12%[10.9 µM] and p53ts 39C tox -24%.
For CC1CCN(C(=O)CSc2c3c(nc4ccc(Cl)cc24)CCCC3)CC1 the results were p53ts 32C kill inconclusive, IkB signaling inconclusive, Peg3 imprint -8%[10.9 µM] and p53ts 39C tox inconclusive.
